Screening results deposited in PubChem by Sanford-Burnham Center for Chemical Genomics.
H9c2 TAG inh: inhibitors of triacylglycerol accumulation, primary screen, cell-based, uHTS, fluorescence, H9c2 | 230,000 tested, 0.66% active | H9c2 cells, Nile Red lipid (TAG) fluorescence; cells loaded with 200 µM oleic acid | inhibition, % at 12.5 µM;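 active means pattern-corrected inhibition of lipid staining of at least 50% with the nuclear-stain viability signal not falling by more than 50%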;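 further: 0% = DMSO wells and 100% = triacsin C control wells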
CRFR2-BP ag: agonists of CRF-BP/CRF-R2 complex, primary screen, cell-based, HEK293, calcium dye fluorescence, uHTS. activation, % at 13.2 µM. AID 588473, 2011. calcium dye fluorescence (FLIPR); percent of saturating CRF peptide response. 350,000 tested, 0.46% active. CRF-binding protein / CRF receptor 2 complex (human);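 active means activation of at least 50%, plus an integration ratio under a set limit after plate pattern correction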;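 further: plate controls were neutral control wells without compound for no effect and CRF at EC100 for full effect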
SKN-1 inh: suppressors of acrylamide-induced Pgst-4::GFP reporter in worms, primary screen, SKN-1 inhibitor project, whole organism, uHTS, GFP/RFP fluorescence ratio, strain VP596; C. elegans VP596 Pgst-4::GFP/RFP ratio, 24 h; inhibition, % at 21.8 µM; 360,000 tested, 0.49% active; AID 624304, 2012;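 active means interference check ratio from 0.5 to 1.5 plus GFP to RFP signal ratio inhibition reaching or exceeding a fixed threshold, cut at about 30% in these data, passing the limit was not always enough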
iPSC survival up: enhancers of single-cell hiPSC survival, primary screen, ATPlite luminescence. 100% = ROCK inhibitor wells, 0% = DMSO. survival enhancement, % at 20 µM. 360,000 tested, 0.044% active. AID 602274, 2012; in the data active means survival enhancement above about 18%;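 further: cells exposed to compounds for 16 hours before the ATP read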
Cardio protect: cardioprotection against H2O2-induced cell death, primary screen, uHTS, H9c2 cells, ATPLite luminescence; H9c2 cardiomyocytes, H2O2 injury protection, 2 h; protection from H2O2 cell death, % at 20 µM; 360,000 tested, 0.63% active; AID 588492, 2011;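 active means compounds giving at least 50% protection of heart cells from peroxide-induced death in the single-dose screen, raw or plate-pattern-corrected value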;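 further: 0% = DMSO wells with peroxide and 100% = DMSO wells without peroxide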
CRFR2-BP antag: antagonists of CRF-BP/CRF-R2 complex, primary screen, cell-based, HEK293, calcium dye fluorescence, uHTS; 350,000 tested, 0.59% active; CRF-induced calcium fluorescence; inhibition, % at 11.8 µM;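 active means inhibition of the ligand-induced calcium signal above about 50% at the single tested concentration, limit read from the data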
Active calls of the source: *; / = no result shown. Sampled rows, rich in hits. Any-hit rate of the full collection: about 2.5%.

SMILES	H9c2 TAG inh	CRFR2-BP ag	SKN-1 inh	iPSC survival up	Cardio protect	CRFR2-BP antag
COc1ccc(C(=O)COC(=O)c2sc(C)nc2C)cc1F	-14	0	18	3	-2	6
COc1ccc(O)c(CNn2c(-c3ccc(Br)cc3)nc3ccccc3c2=O)c1	-1	1	5	-1	50*	-4
CC(=O)OCC(=O)C1(O)CCC2C3CC(C)C4=CC(=O)C=CC4(C)C3C(O)CC21C (stereo unspecified)	28	/	16	5	2	/
O=C1c2ccccc2NC(c2cn[nH]c2-c2ccc(Cl)cc2)N1O (stereo unspecified)	/	0	8	1	67*	5
NS(=O)(=O)c1cccc(NC(=O)c2ccno2)c1	/	0	3	0	-2	9
O=C(COC(=O)c1cc(Br)ccc1O)NC1CCCCCC1	3	-1	15	0	-15	8
CCOC(=O)c1cc(C#N)c(SCC(=O)c2cc(C#N)c(SC)nc2C)[nH]c1=O	/	6	3	-1	76*	-3
CCOC(=O)c1sc(NC(=O)c2cc(-c3ccccc3)nc3ccccc23)c(C#N)c1C	5	53*	6	4	-32	35
CSc1ccccc1NC(=O)CN(C)CC(=O)Nc1ccccc1N1CCOCC1	-11	-1	0	0	-2	-2
C=CCN1C(c2cccc(C(F)(F)F)c2)=CS/C1=C(/C#N)c1nnc(N2CCOCC2)n1-c1ccccc1	/	108*	8	0	5	-2
O=C(NCC(=O)N(Cc1cccs1)C(C(=O)NC1CCCC1)c1ccco1)c1cccs1 (stereo unspecified)	11	-1	-4	2	59*	-12
Cc1nc2ccccc2c(=O)n1/N=C/c1ccc(O)cc1O	0	0	6	0	0	30
O=C(Cn1ncc2c([nH]c3ccccc32)c1=O)NCC1CCN(Cc2ccccc2F)CC1	/	0	6	0	7	70*
COc1ccc(Nc2nc(-c3cccs3)nc3ccccc23)cc1S(=O)(=O)N1CCOCC1	30	1	17	0	67*	-13
COc1cc2cc(-c3ccc(O)cc3O)nc(C)c2cc1OC	/	-4	18	-1	71*	19
O=C(/C=C/Nc1ccc(Cc2ccc(N/C=C/C(=O)C(F)(F)F)cc2)cc1)C(F)(F)F	/	-1	-9	-2	1	2
Cc1cc(SCC(=O)Nc2cccc(S(=O)(=O)NC3=NCCCCC3)c2)c(C)cc1Br	/	0	3	1	-6	-6
CC(=O)Nc1nc2n(n1)C(c1ccccc1)C=C(c1ccccc1)N2 (stereo unspecified)	/	48	-15	-3	10	-11
O=C(NC(=S)Nc1ccc(CN2CCCCC2)cc1)c1cc2ccccc2o1	-7	-1	73*	-1	-2	-7
COc1cc(NC(=O)c2ccco2)c(OC)cc1NC(=O)Nc1cccc(Cl)c1	/	2	6	-1	65*	-36
N=C1/C(=C/c2coc3ccccc3c2=O)C(=O)N=C2SC(c3ccco3)=NN12	5	168*	-6	0	0	-105
O=C(O)C1=C2C(=O)Nc3cccc(c32)C2(C1)C(=O)Nc1ccccc12 (stereo unspecified)	-2	4	36*	0	4	-16
COCCNC(=S)N1CCc2cc(OC)c(OC)cc2C1COc1ccc(F)cc1 (stereo unspecified)	19	0	-9	0	22	21
O=C1/C(=C\c2cc([N+](=O)[O-])ccc2O)SC(=S)N1Cc1ccc(Cl)cc1	/	140*	52	0	-20	-85
CCCCNC(=O)c1ccc2nc(CC)c(N(CC)CCOC)n2c1	-1	/	10	4	6	/
Cc1ccc(N(CC(=O)NCc2ccc(F)cc2)S(=O)(=O)c2c(C)nn(C)c2C)cc1	/	-1	4	0	1	0
